Hit rate of the full screen: of about 330,000 compounds, about 1,700 (0.52%) were called active.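 Rule for the calls: active = GFP response versus DMSO above a set limit, roughly screen mean plus 3 SD (cut at about 180% in these data); inconclusive = fewer than 70 cells counted for a yeast strain; inactive = the rest.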 What follows is part of a selection rich in actives, with near analogues and random picks from the rest.
Test: modulators of MEP2-GFP levels in yeast, primary screen, S. cerevisiae, multiplex flow cytometry, MLPCN library (AID 2016);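 note: median GFP fluorescence of the barcode-gated MEP2-GFP cells per well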
Details: S. cerevisiae MEP2-GFP strain, 3 h, at 10 µM, hits give high values

Structure (SMILES) | GFP response vs DMSO
CCCOC(=O)C1C2c3ccccc3C(c3ccccc32)C1C(=O)O (stereo not given) | 99.1% (inactive)
NCCc1c[nH]c2ccc(O)cc12 | 206% [may fluoresce violet] (active)
Cc1cccc2c(CCN)c[nH]c12 | 105% (inactive)
COC1=CC=C2[C@H]3Cc4ccc(OC)c5c4[C@@]2(CCN3C)C1O5 (stereo not given in full) | 106% (inactive)
C/C(CCc1c[nH]c2ccccc12)=N\O | 105% (inactive)
